# In the library only some 1.5% were active in any assay of this set; here they are far more common.
# APEX1 inh = APE1 (human) endonuclease inhibition. actives 0.35% (n = 350,000). P27695. Potency, µM (titrated, usually from 65.8 µM), for the others: at the highest dose activity change, negative = inhibition, most hits filed as inhibitors. recombinant APE1, TAMRA/BHQ-2 abasic DNA cleavage fluorescence;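 also: potency is read from the fitted curve at half-maximal effect; plate controls were vehicle for no effect and reference inhibitor for full effect; nearly all actives have a fitted effect of over 55% in size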
#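 Substrate: short duplex with […] THF abasic site, 5'-TAMRA and 3'-BHQ-2, 50 nM final. APE1 at 0.75 nM, preincubated 15 min RT with compound. Fluorescence increase from first to third read measured activity.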
# WRN helicase inh = blocks human WRN helicase | Q14191 | WRN helicase unwinding, fluorescent forked duplex, kinetic | Potency, µM (doses to about 114 µM), inactives show at the top dose activity change, negative = inhibition, actives largely listed as inhibitors | actives 0.46% (n = 360,000) | AID 651768; also: potency is read from the fitted curve at half-maximal effect; nearly all actives have a fitted effect of over 55% in size
#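 Fluorescence dequenching readout, ex 525 nm/em 598 nm, kinetic mode: forked duplex DNA (100 nM final) with adjacent fluorophore and quencher unwound by WRN (20 nM final) with 2 mM ATP. Compound preincubation 15 min, room temperature.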
# PI5P4Ka inh = PI5P4K alpha (human) kinase inhibition; max response, %; actives 1.2% (n = 330,000); PI5P4Kalpha enzyme, ADP-Glo luminescence, 60 min; hits give low values; active = max response of -50% or lower; inconclusive = between -30% and -50%; inactive = -30% or higher; also: value at the top dose of about 77 µM
#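 Reactions run in 0.038 M HEPES pH 7.4, 0.28 mM EGTA, 0.1% CHAPS and 5% DMSO, with PI5P4Kalpha, substrate, compound and 5 microM ATP final, one hour at room temperature. Readout is ADP-Glo luminescence.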
# FEN1 inh = inhibitors of human flap endonuclease 1. P39748. Recombinant FEN1 flap cleavage, fluorescence, 15 min. Potency, µM (highest dose often 114 µM), inactives show at the highest dose activity change, negative = inhibition, actives largely listed as inhibitors. actives 0.35% (n = 390,000). AID 588795; also: potency is read from the fitted curve at half-maximal effect; nearly all actives have a fitted effect of over 65% in size
#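 Recombinant FEN1 (10 nM) was preincubated with pin-transferred compounds for 15 min at room temperature, then flap DNA substrate (50 nM final) was added. Plates were read at 0 and 15 min, and normalized concentration–response data were fitted to a four-parameter Hill equation.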
# RECQ1 inh-1 = RECQ1 (human) helicase inhibition; P46063; RECQ1 DNA unwinding, red fluorescence kinetic read; Potency, µM (series often up to 57.3 µM), for inactives: at the top dose activity, negative = inhibition, usual class: inhibitors; actives 0.54% (n = 240,000);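 also: potency is read from the fitted curve at half-maximal effect; plate controls were vehicle for no effect and no enzyme for full effect; nearly all actives have a fitted effect of over 30% in size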
# Target sequence (P46063 whole entry, looked up): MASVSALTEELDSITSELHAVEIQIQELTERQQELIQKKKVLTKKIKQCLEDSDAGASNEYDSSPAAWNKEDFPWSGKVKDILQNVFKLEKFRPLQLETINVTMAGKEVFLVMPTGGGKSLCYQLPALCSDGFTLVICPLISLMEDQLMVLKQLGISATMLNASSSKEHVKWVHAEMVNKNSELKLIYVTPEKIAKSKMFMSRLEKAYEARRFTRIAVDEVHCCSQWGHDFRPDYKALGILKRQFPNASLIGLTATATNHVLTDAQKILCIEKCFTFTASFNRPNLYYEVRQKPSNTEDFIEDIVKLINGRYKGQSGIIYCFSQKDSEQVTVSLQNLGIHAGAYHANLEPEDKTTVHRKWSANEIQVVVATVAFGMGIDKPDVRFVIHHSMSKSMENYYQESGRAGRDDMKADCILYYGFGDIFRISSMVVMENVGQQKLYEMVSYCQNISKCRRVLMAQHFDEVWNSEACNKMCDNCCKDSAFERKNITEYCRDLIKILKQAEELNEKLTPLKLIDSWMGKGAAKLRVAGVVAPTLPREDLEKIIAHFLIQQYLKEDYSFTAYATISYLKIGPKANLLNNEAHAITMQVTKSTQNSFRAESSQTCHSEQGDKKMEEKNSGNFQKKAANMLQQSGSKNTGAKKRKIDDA
#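 RECQ1T1 50 nM; forked duplex (20 bp + 30-nt ss tails) 200 nM, ATP 2 mM final; pH 8.0, 2 mM MgCl2, 2.5 ug/ml poly(dI-dC); 15 min compound preincubation; discontinuous kinetic read over 2 h at RT.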
# BLM inh = blocks DNA unwinding by human BLM helicase; actives 0.2% (n = 350,000); Potency, µM (series often up to 56.1 µM), for the others: at the highest dose activity change, negative = inhibition, usual class: inhibitors; P54132; recombinant BLM DNA unwinding, fluorescence dequenching;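 also: potency is read from the fitted curve at half-maximal effect; plate controls were vehicle for no effect and no enzyme for full effect; nearly all actives have a fitted effect of over 35% in size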
# RECQ1 inh conf = confirmation of human RECQ1 helicase inhibitors. shares compounds with RECQ1 inh-1. RECQ1 helicase DNA unwinding, fluorescence. Potency, µM (highest dose often 229 µM), for inactives: at the highest dose activity change, negative = inhibition, most hits filed as inhibitors. actives 28% (n = 610). AID 2708; also: potency is read from the fitted curve at half-maximal effect; nearly all actives have a fitted effect of over 45% in size
# ADP FP counter = displaces ADP in a fluorescence polarization counter-screen for RECQ1 hits | shares compounds with RECQ1 inh-1 | ADP fluorescence polarization displacement counterscreen | Potency, µM (titrated, usually from 228 µM), for the others: at the highest dose activity change, negative = inhibition, usual class: inhibitors | actives 27% (n = 530); also: potency is read from the fitted curve at half-maximal effect; nearly all actives have a fitted effect of over 45% in size
# RECQ1 inh-2 = RECQ1 helicase inhibition confirmed, round 2. shares compounds with RECQ1 inh-1. recombinant RECQ1 DNA unwinding, red fluorescence. Potency, µM (top dose mostly 119 µM), without a hit: at the top dose activity, negative = inhibition, hits mostly inhibitors. actives 15% (n = 1,100); also: potency is read from the fitted curve at half-maximal effect; nearly all actives have a fitted effect of over 50% in size
# An asterisk follows results filed as active; i = inactive; ? = inconclusive; . = no result given; ! = not active in a repeat; [ ] = dose if it differs, or a comment. Unless noted, calls follow the shape of the dose curve; as a rule, active = well fitted curve in the direction sought with a large enough effect; inconclusive = small, poorly fitted or top-dose-only effect, or another doubt; inactive = no such curve, though single readings can be large; an effect the other way counts as inactive or inconclusive. Unless noted, % is scaled to controls: 0 for no effect and ±100 for the full control effect.
SMILES,APEX1 inh,WRN helicase inh,PI5P4Ka inh,FEN1 inh,RECQ1 inh-1,BLM inh,RECQ1 inh-2,others
O=C(CSc1nnc(CNc2cccc(C(F)(F)F)c2)n1Cc1ccco1)NCc1ccco1,4.7%,-7.9%,-15.6,-8.0%,i,3.9%,.,
CCn1c2ccccc2c2cc(/C=N/n3cn[nH]c3=S)ccc21,7.3%,-5.3%,.,?,-11.4%,-4.0%,.,
COC1=C(Nc2ccc(O)cc2)C(=O)c2ccccc2C1=O,?,-16.1%,-14.3,-21.5%,?,-10.1%,-9.6%,
CCc1ccc(NC(=O)c2sc3nc(C)c(Cl)c(C)c3c2NC(=O)c2ccccc2OC)cc1,.,.,.,14.1%,.,-0.9%,.,
C=CCNC(=S)Nc1ccc2nsnc2c1,-2.7%,-6.1%,10.5,0.5%,2.9%,-5.6%,.,
COc1cccc(NC(=O)c2oc3ccccc3c2NC(=O)c2ccccc2C)c1,.,.,.,-2.3%,.,-6.7%,.,
CCOC(=O)C(=CNc1ccc(-c2ccco2)c(Cl)c1)C(=O)OCC,-3.0%,-10.4%,-14.8,-3.8%,?,-12.5%,-27.4%,
Cc1cc(NC(=O)CCNS(=O)(=O)c2ccc3c(c2)CCCC(=O)N3)ccc1Br,.,.,.,15.9%,.,-1.0%,.,
Cc1nn(-c2ccccc2)c2c1C(c1ccc(O)c(O)c1)N1C(=N2)C(Nc2ccccc2)=Nc2ccccc21 (configuration not stated),-1.1%,-20.3%,-5.4,0.2%,-17.2%,-13.8%,.,
CC1(C)OC(=O)C(=CNc2cccc(O)c2)C(=O)O1,-1.3%,-4.7%,.,-16.0%,11.6%,1.1%,.,
O=C(COc1ccccc1Cl)Nc1ccccc1C(=O)Nc1cccc(C(=O)O)c1,39.3%,-2.4%,-2.5,-5.6%,.,2.0%,.,
O=S(=O)(NCCc1ccccc1)c1ccccc1Br,19.9%,.,.,-20.5%,1.7%,1.6%,.,
O=C1C(Cl)=C(N2CCCCC2)C(=O)C(Cl)=C1c1cnc(N2CCCCC2)s1,20µM*,?,.,-2.5%,15.8µM*,14.1µM*,.,RECQ1 inh conf=50.1µM*;ADP FP counter=44.7µM*
CCOc1cccc(OCCOc2ccccc2[N+](=O)[O-])c1,-5.0%,-10.3%,18.8,-11.0%,?,-10.5%,-10.3%,
Cc1cc(C(=O)Nn2c(C3CCCCC3)nc3ccccc3c2=O)ccc1[N+](=O)[O-],-6.2%,-0.5%,-0.3,-14.3%,25.1µM*,-6.6%,-11.3%,
CCC(c1nnnn1Cc1ccco1)N(Cc1cc2cc(C)cc(C)c2[nH]c1=O)CC1CCCO1 (configuration not stated),-7.8%,-19.8%,?,-9.1%,?,-10.4%,-7.1%,
N=C(N)c1ccccc1,4.4%,2.6%,-4.5,?,14.1µM*!,-0.7%,.,RECQ1 inh conf=8.0%[114 µM];ADP FP counter=20.3%[91.9 µM]
N[C@@H](CCC(=O)N[C@@H](CS)C(=O)NCC(=O)O)C(=O)O,-2.7%,.,.,.,.,.,.,
